From PubChem BioAssay
Calls of active or inactive are those of the source. Unless noted, the rule behind the calls is not given here.

Assays:
[1] = system: Wnt5a (protein binding on small-molecule microarray); experiment: Wnt5a binders on small-molecule microarray, primary screen, biophysical, 635/667 nm fluorescence (AID 1142); conditions: 635 nm fluorescence, higher = more signal;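 note: fluorescence read at 667 nm with signal to noise per printed feature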
[2] = cell viability in Huh7 cells, primary screen, cytotoxicity control for HCV replication inhibitor project, CellTiter-Glo luminescence, basal, 48 h (AID 1143); conditions: Huh7 HCV replicon, higher = more signal, called active from +8 up or from −8 down;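 note: Huh7 hepatoma cells carrying a hepatitis C replication reporter with no stimulus; test concentration not given here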
[3] = P. aeruginosa biofilm formation inhibitors, primary screen, PAO1 strain, BacTiter-Glo luminescence, LB-PBS (AID 1144); conditions: 12 h, higher = more signal
[4] = CREB reporter modulators without forskolin, primary screen, cell-based, PC12, CRE-LacZ reporter, unstimulated (AID 1145); conditions: no forskolin, luminescence, 4.5 h, higher = more signal, called active from +8 up or from −8 down
[5] = CREB reporter modulators under forskolin, primary screen, cell-based, PC12, CRE-LacZ reporter, forskolin-stimulated (AID 1146); conditions: luminescence, 4.5 h, higher = more signal, called active from +8 up or from −8 down;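 note: PC12 cells with 6xCRE LacZ reporter stimulated by forskolin 10 µM; beta-galactosidase reporter signal reflecting CREB driven transcription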
[6] = target: Streptavidin (Streptomyces avidinii) (UniProt P22629); experiment: streptavidin binders on small-molecule microarray, primary screen, artefact control for SMM compound annotation, biophysical, 635/667 nm fluorescence (AID 1147); conditions: streptavidin binding, higher = more signal;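 note: signal reflects streptavidin binding to arrayed compounds as a control protein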
Chain of Streptavidin (Streptomyces avidinii) (P22629 whole entry, looked up): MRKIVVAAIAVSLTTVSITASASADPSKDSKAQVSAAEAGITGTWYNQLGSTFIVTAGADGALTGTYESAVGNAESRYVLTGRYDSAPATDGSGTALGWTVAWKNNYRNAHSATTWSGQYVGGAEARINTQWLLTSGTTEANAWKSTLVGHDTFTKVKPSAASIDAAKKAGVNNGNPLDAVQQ

[7] = small-molecule binders of probe aInhba, primary screen, biochemical, small-molecule microarray, 635/667 nm fluorescence (AID 1148); conditions: higher = more signal;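 note: score merges 667nm spot fluorescence with signal-to-noise for antibody binding to printed compounds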
[8] = target: Torsin-1A (Homo sapiens) (UniProt O14656); experiment: torsin A binders from cell lysate, primary screen, small-molecule microarray, wild-type, 635/667 nm (AID 1149); conditions: COS7 hTOR1A-WT lysate, 635 nm fluorescence, higher = more signal
Chain of Torsin-1A (Homo sapiens) (O14656 whole entry, looked up): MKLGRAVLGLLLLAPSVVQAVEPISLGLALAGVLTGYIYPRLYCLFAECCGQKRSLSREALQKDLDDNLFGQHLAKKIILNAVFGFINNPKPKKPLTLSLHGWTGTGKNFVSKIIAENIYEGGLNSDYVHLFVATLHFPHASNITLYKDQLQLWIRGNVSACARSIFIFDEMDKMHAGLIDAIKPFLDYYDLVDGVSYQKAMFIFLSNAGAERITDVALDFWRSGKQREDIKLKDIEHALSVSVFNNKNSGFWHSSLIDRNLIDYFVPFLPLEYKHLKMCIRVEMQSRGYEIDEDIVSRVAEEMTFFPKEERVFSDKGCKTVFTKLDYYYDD

[9] = target: Torsin-1A (Homo sapiens) (UniProt O14656); experiment: small-molecule binders of mutant TOR1A in lysate, primary screen, cell lysate, small-molecule microarray, COS7 lysate, 635/667 nm fluorescence (AID 1150); conditions: COS7 hTOR1A mutant lysate, 635 nm fluorescence, higher = more signal;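 note: score pools 667 nm emission and signal to noise measuring lysate protein binding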
[10] = system: Sonic hedgehog protein (Shh); experiment: small-molecule binders of Shh protein, primary screen, biochemical, small-molecule microarray, 635/667 nm fluorescence (AID 1151); conditions: small-molecule microarray binding, 635 nm fluorescence; higher = more signal;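 note: Shh protein binding to compounds spotted on small-molecule microarray slides; score combines spot fluorescence intensity with signal-to-noise across triplicate slides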

SMILES	composite z-score [1]	z-score [2]	z-score [3]	z-score [4]	z-score [5]	composite z-score [6]	composite z-score [7]	composite z-score [8]	composite z-score [9]	composite z-score [10]
CCOC(=O)C1=CCC(c2ccncc2)N(S(=O)(=O)c2ccc(C)cc2)C1 (stereo not given)	0.637	-4.28 (inactive)	-0.83 (inactive)	0.546 (inactive)	0.882 (inactive)	3.08	0.121	0.344	1.12	0.245
CC1CC/C=C\[C@H]2OC34C=CCN(CCN5CCOCC5)C(=O)[C@H]3N(C(CO)C(C)C)C(=O)[C@@H]4C2C(=O)O1 (stereo not given in full)	0.115	0.211 (inactive)	1.52 (inactive)	-0.0778 (inactive)	0.341 (inactive)	-0.0429	-0.128	1	-0.05	0.795
C=C[C@H](C)[C@@H](OC(=O)Nc1ccc(SC)cc1)c1ccc(OCCO)cc1	0.179	-2.91 (inactive)	-0.567 (inactive)	6.08 (inactive)	-0.24 (inactive)	-0.363	0.36	-0.0803	0.278	1.98
C=CCC(OC(C)=O)[C@@H]1[C@@H](N(Cc2cccc3ccccc23)C(=O)c2ccc(C)cc2)c2cc(OCCCO)ccc2N1C(=O)Cc1ccc2ccccc2c1 (stereo not given in full)	0.245	-0.72 (inactive)	-0.234 (inactive)	1.46 (inactive)	-0.0127 (inactive)	0.652	-0.101	0.125	-0.564	-0.0314
[N-]=[N+]=Nc1ccccc1C[C@]1(C(N)=O)COC(c2ccc(OCCCO)cc2)=N1	0.131	-3.62 (inactive)	-1.16 (inactive)	1.33 (inactive)	-1.31 (inactive)	0.559	0.285	0.517	1.21	-0.567
COC(=O)[C@@]1(Cc2ccc(F)cc2)[C@H]2c3cc(C(=O)N(C)C)n(Cc4ccsc4Br)c3C[C@H]2CN1C(=O)c1ccccc1	2.41	-1.49 (inactive)	0.00128 (inactive)	1.73 (inactive)	-0.0932 (inactive)	1.66	2.03	-0.0698	0.39	-0.635
COc1cc(CO)cc(I)c1O[C@H]1C=C(C(=O)NCCO)C[C@@H](N(CCN2CCOCC2)C(=O)C2CCCO2)[C@@H]1O (stereo not given in full)	-0.103	0.0418 (inactive)	-0.137 (inactive)	0.497 (inactive)	-1.04 (inactive)	-0.0582	-0.256	0.404	0.0245	-0.203
O=C1OCCC/C=C\[C@H]2OC34C=CCN(Cc5ccccc5)C(=O)[C@H]3N(CCO)C(=O)[C@@H]4C12 (stereo not given in full)	0.0691	0.347 (inactive)	-1.38 (inactive)	-0.0899 (inactive)	-0.0501 (inactive)	-1.06	0.225	1.3	0.232	1.87
COCCOC(=O)N1C(=O)[C@@]2(c3cc(C#CCCO)ccc31)[C@H](c1ccc(O)cc1)N1[C@H](c3ccccc3)[C@H](c3ccccc3)OC(=O)[C@H]1[C@@H]2C(=O)NC[C@H](O)c1ccccc1	0.0153	-1.64 (inactive)	-0.718 (inactive)	0.0776 (inactive)	-0.583 (inactive)	-0.331	0.0101	0.127	-0.0807	1.03
C[N+](C)(C)CCCC[C@@H]1NC(=O)[C@H]2C[C@@H](C(=O)NCCCCCN)[C@@H](c3ccc(O)cc3)N2C1=O	0.801	-0.147 (inactive)	0.69 (inactive)	1.11 (inactive)	0.466 (inactive)	2.29	0.228	0.926	0.6	2.17
COc1ccc([Si](C)(C)[C@H]2[C@H](CC(=O)N(CCO)Cc3ccccc3)O[C@@]3(C(=O)N(Cc4cccc(N5CCCCC5=O)c4)c4ccccc43)[C@@H]2C)cc1	0.0763	-4.74 (inactive)	-0.937 (inactive)	3.13 (inactive)	-1.32 (inactive)	0.0037	-0.0719	0.444	0.793	2.13
C=C(/C=C\CNS(=O)(=O)c1ccc(C)cc1)[C@H](O)[C@H]1CCCN1S(=O)(=O)c1ccccc1[N+](=O)[O-]	0.0313	-4.19 (inactive)	0.227 (inactive)	13 (active)	0.121 (inactive)	-0.0435	-0.0986	0.345	-0.0414	0.17
COc1cc(Cc2cc3c(c(-c4ccccc4)n2)[Si](C(C)C)(C(C)C)OC3)cc(OC)c1OC	0.26	-0.324 (inactive)	-0.546 (inactive)	-0.113 (inactive)	-0.437 (inactive)	1.89	0.161	-0.226	-0.141	0.143
COc1ccc([Si](C)(C)[C@@H]2[C@@H](CC(=O)N(CCO)Cc3ccccc3)O[C@]3(C(=O)N(Cc4cccc(I)c4)c4ccccc43)[C@H]2C)cc1	0.546	-4.61 (inactive)	0.191 (inactive)	1.42 (inactive)	-1.11 (inactive)	-0.196	-0.0405	0.48	0.443	1.79
